HCV inhibitor: HCV inhibition | actives 3.4% (n = 340,000) | Huh7.5.1 HCVcc-Cre infection, luciferase reporter, 44 h | AID 651820 | Potency, µM (series often up to 41.8 µM), usual class: inhibitors
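A cell-based infection assay in which seeded cells (1,000 per well) receive test compound after 4 h, are inoculated with HCVcc-Cre at approximately 0.5 moi, and are incubated 44 h before luminescence detection.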
HCMV inh: inhibitors of human cytomegalovirus | HFF cells, HCMV-luciferase reporter, 72 h; hits give low values | activity change, negative = inhibition, % at 57.5 µM | actives 4.5% (n = 410,000) | AID 1259415; in the data active = activity change below about -60%; inconclusive = no clear call, values can overlap the other calls; inactive = above about -39%
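Luciferase read-out from HCMV-luciferase-infected HFFs (MOI 1 PFU/cell) 72 h post infection at 37C; compounds added after 16 h cell attachment; activity normalized between buffer-only basal and Salinomycin (10uM) inhibitor controls.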
Pf growth 48h: inhibits P. falciparum growth in the first generation, 48 h; P. falciparum luciferase growth in erythrocytes, 48 h; Potency, µM (doses to about 28.7 µM), hits mostly inhibitors; actives 5.9% (n = 310,000); AID 504832
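Growth was read as firefly luciferase luminescence after a 48 h, 37 C, 5% CO2 exposure of compounds to reporter-bearing P. falciparum cultures (0.1% parasitemia, 2% hematocrit final) in Albumax-supplemented RPMI 1640.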
Pf growth 96h: inhibits malaria parasite growth, 96 h; P. falciparum luciferase reporter growth, 96 h; Potency, µM (highest dose often 28.7 µM), usual class: inhibitors; actives 6.9% (n = 320,000)
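Luminescence readout: decreased luciferase signal marks inhibited growth of reporter-expressing P. falciparum in infected red cells (2% hematocrit, 0.05% parasitemia final), exposed to compound two generations (96 h, 37 C, 5% CO2).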
Large screens that a line does not name were inactive; ! = repeats disagree. Most compounds without a hit are left out; they make up all but 13% or so of the library. Unless noted, calls follow the shape of the dose curve; as a rule, active = well fitted inhibition curve with a large enough effect; inconclusive = small, poorly fitted or top-dose-only effect, or another doubt; inactive = no such curve, though single readings can be large or run the other way.

COc1ccccc1OCC(O)Cn1c(=N)n(CCN2CCCCC2)c2ccccc21 (stereo unspecified)	HCV inhibitor 2.5µM, HCMV inh inconclusive, Pf growth 48h 3.3µM
O=C(CSc1nc(O)cc(=O)n1-c1ccccc1)Nc1ccc2c3c(cccc13)CC2	Pf growth 48h inconclusive, Pf growth 96h 8.3µM
CCn1c(SCC(=O)Nc2ccc(OC)cc2)nc2nc3c(cc2c1=O)CCCC3	HCV inhibitor inconclusive
O=[N+]([O-])c1ccc2c(c1)S(=O)c1ccccc1-2 (stereo unspecified)	Pf growth 48h 8.28µM, Pf growth 96h inconclusive
Cc1c(O)nc(SCC(=O)Nc2ccc3c4c(cccc24)CC3)n(-c2ccccc2)c1=O	Pf growth 96h inconclusive
COc1ccc(-c2cc(=O)c3cccc(CC(=O)O)c3o2)cc1	none (no result: HCV inhibitor, Pf growth 48h, Pf growth 96h)
CC12CC3CC(C)(C1)CC(C(=O)N1CCCC1)(C3)C2	Pf growth 48h inconclusive, Pf growth 96h 12µM
CCOc1ccc2nc3c(cc2c1)CN(CCOC)C(=NCCOC)S3	HCMV inh -61.0, Pf growth 48h inconclusive, Pf growth 96h inconclusive
CCOc1ccccc1N1CCN(Cc2cnc(-c3ccccc3)[nH]2)CC1	HCV inhibitor inconclusive, Pf growth 48h 13.1µM, Pf growth 96h 9.28µM
COc1cccc2c1C(CCCC(=O)O)CCC2 (stereo unspecified)	none (no result: Pf growth 48h, Pf growth 96h)
NC(=O)c1ncn2c(=O)n(CCCl)nnc12	none (no result: HCV inhibitor, Pf growth 48h, Pf growth 96h)
Cc1ccc(OCC(=O)Nc2ccc3c(c2)nc(CCN2CCN(C)CC2)n3C)cc1	Pf growth 48h inconclusive, Pf growth 96h inconclusive
CC1(C)C[C@H]2C3=CCC4[C@@]5(C)CC[C@H](O[C@@H]6O[C@H](C(=O)O)[C@@H](O)[C@H](O)[C@H]6O)[C@@](C)(CO)C5CC[C@@]4(C)[C@]3(C)C[C@H](O)[C@@]2(CO)[C@@H](O)[C@@H]1O (stereo partly specified)	none (no result: Pf growth 48h, Pf growth 96h)
COc1ccc(NC(=O)CSc2ncc3c(n2)-c2ccccc2N(C)S3(=O)=O)cc1Cl	none (no result: HCV inhibitor, Pf growth 48h, Pf growth 96h)
Cc1ccc(NC(=O)Cn2cnc3sc(C(=O)NCCN(C)C)c(C)c3c2=O)cc1Cl	HCV inhibitor 10µM, Pf growth 48h inconclusive, Pf growth 96h 12µM (no result: HCMV inh)
CCC(=O)N1CCc2cc(S(=O)(=O)CCC(=O)N3CCN(c4cc(C)ccc4C)CC3)ccc21	none (no result: HCV inhibitor, Pf growth 48h, Pf growth 96h)
Cc1ccc(NC(=O)C2CCN(S(=O)(=O)c3ccc4c(c3)NC(=O)C(C)S4)CC2)c(C)c1 (stereo unspecified)	HCV inhibitor inconclusive, Pf growth 48h inconclusive, Pf growth 96h inconclusive
O=C(Nc1ccc(CN2CCS(=O)(=O)CC2)cc1)c1ccc(Cl)cc1	HCV inhibitor 10µM, HCMV inh inconclusive
Cc1n[nH]c(=O)c2c(NC(=O)CSc3nc4ccccc4c(=O)n3CCCOC(C)C)oc(C)c12	HCMV inh -97.9
COc1cc(Cl)ccc1OCc1cc(C(=O)N(C)Cc2cccc3cnccc23)no1	HCV inhibitor 8.91µM, HCMV inh inconclusive, Pf growth 48h inconclusive
CCc1ccc(NC(=O)N2c3ccccc3Sc3ccccc32)cc1	none (no result: HCV inhibitor, Pf growth 48h, Pf growth 96h)
O=C(Nc1cccc(S(=O)(=O)N2CCCCC2)c1)c1ccc2ncsc2c1	HCV inhibitor 7.9µM
O=C(Nc1ccc(N2CCOCC2)cc1)c1cccc(S(=O)(=O)N2CCCC2)c1	HCV inhibitor 6.3µM (no result: HCMV inh)
O=C(CSCc1c(Cl)cccc1Cl)NCC1CCCO1 (stereo unspecified)	none
CCCOC(=O)c1ccc(NC(=O)c2cccc(S(=O)(=O)N3CCN(C(C)=O)CC3)c2)cc1	HCV inhibitor inconclusive, Pf growth 48h inconclusive, Pf growth 96h inconclusive
OC(c1ccccc1)(c1ccccc1)C1CN2CCC1CC2 (stereo unspecified)	HCV inhibitor inconclusive, Pf growth 48h inconclusive, Pf growth 96h 12µM!
CC(=O)Nc1cccc2c1C(=O)N(c1ccc(OC(C)=O)cc1)C2=O	Pf growth 96h 2.6µM
Cn1c(CCN2CCCCC2)nc2cc(NC(=O)COc3ccc([N+](=O)[O-])cc3)ccc21	HCMV inh -74.6, Pf growth 48h inconclusive, Pf growth 96h inconclusive
CCOC(=O)C(Cc1ccc(OC)c([N+](=O)[O-])c1)NC(=O)CCC(=O)Nc1ccc(OC)cc1 (stereo unspecified)	HCMV inh -105
CC(C)N=c1cc2n(-c3ccc(Cl)cc3)c3ccccc3nc-2cc1Nc1ccc(Cl)cc1	HCMV inh -63.6, Pf growth 48h 2.87µM, Pf growth 96h inconclusive
O=c1cc(O)nc(SCc2ccccc2)n1-c1ccc(F)cc1	Pf growth 48h 2.9µM, Pf growth 96h inconclusive
Cc1cc([N+](=O)[O-])ccc1-c1ccc(C2Nc3ccccc3C(=O)N2O)o1 (stereo unspecified)	HCV inhibitor 11µM, HCMV inh -99, Pf growth 96h inconclusive
CN(C)c1ccc(N=Cc2ccco2)cc1	Pf growth 48h 0.83µM, Pf growth 96h inconclusive (no result: HCMV inh)
O=C(Nc1ccccc1-c1nc2ccccc2s1)c1ccc(F)cc1	none (no result: HCV inhibitor, Pf growth 48h, Pf growth 96h)
CCn1cc(C(=O)NCc2ccco2)c(=O)c2cc(S(=O)(=O)N3CCCCCC3)ccc21	Pf growth 48h inconclusive
CC(C)c1nn2c(=O)cc(COC(=O)c3ccc(NC(=O)COc4ccccc4)cc3)nc2s1	none (no result: HCV inhibitor, Pf growth 48h, Pf growth 96h)
Nc1nnc(SCC(=O)Nc2cccc(F)c2)s1	none (no result: HCV inhibitor, Pf growth 48h, Pf growth 96h)
CCn1c(SCC(=O)Nc2ccc(Cl)cc2)nc2nc3c(cc2c1=O)CCCC3	HCV inhibitor inconclusive, HCMV inh inconclusive, Pf growth 48h inconclusive, Pf growth 96h 13µM
CS(=O)(=O)c1cccc(C(=O)Nc2ccc(S(=O)(=O)N3CCCCC3)cc2)c1	HCV inhibitor 4.5µM, HCMV inh -63, Pf growth 48h inconclusive, Pf growth 96h 9.3µM
CCOc1ccc(N2C(=O)CC(N3CCN(c4ccccc4OC)CC3)C2=O)cc1 (stereo unspecified)	Pf growth 48h 2.94µM, Pf growth 96h 2.62µM
COc1ccc(-n2c(Cc3cccn3C)nnc2SCC(=O)NCc2ccc(F)cc2)cc1	Pf growth 48h 8.28µM
CC(/C=C1\SC(=Nc2cccnc2)NC1=O)=C\c1ccccc1	HCV inhibitor inconclusive
COCCNC(=O)c1ccc(CN2CCc3ccccc3C2)cc1	Pf growth 96h inconclusive
COc1ccc(N2C(=O)CC(N3CCN(c4nc5ccccc5s4)CC3)C2=O)cc1 (stereo unspecified)	Pf growth 96h 4.65µM
CC(=O)N1CCc2cc(Br)cc(S(=O)(=O)N3CCC(C(=O)Nc4cccc(C)c4C)CC3)c21	none (no result: HCV inhibitor, Pf growth 48h, Pf growth 96h)
Cc1ccc(N=Cc2ccc(N(C)C)cc2)cc1	none
Cc1cc(S(=O)(=O)Nc2ccc(-c3ccc(N4CCCCC4)nn3)cc2)c(C)cc1Cl	none (no result: HCV inhibitor, Pf growth 48h, Pf growth 96h)
COc1ccccc1N1CCN(Cc2cnc(-c3ccccc3)[nH]2)CC1	Pf growth 96h inconclusive
OC(c1ccccc1)(c1ccc(Cl)cc1)C1CN2CCC1CC2 (stereo unspecified)	HCV inhibitor 2.8µM, Pf growth 48h inconclusive, Pf growth 96h 8.3µM
